HIV RNase H inh-1: blocks HIV-1 RNase H cleavage of RNA/DNA duplex; RT-RNase H RNA/DNA duplex cleavage, fluorescence; inhibition, % at 10 µM; P04585; 65,000 tested, 1.9% active; in the data active means inhibition above about 50%
HIV RNase H inh-2: confirmation of HIV-1 reverse transcriptase RNase H inhibitors | inhibition, % at 10 µM | shares compounds with HIV RNase H inh-1 | 1,000 tested, 39% active | Recombinant RT RNase H, fluorescent RNA/DNA duplex cleavage | AID 651; in the data active means inhibition above about 48%
Numbers stand for hits; . = inactive; / = not tested or not shown. Shown is part of a subset that was picked to be rich in hits.

SMILES | HIV RNase H inh-1 | HIV RNase H inh-2
CCOc1cc(C2/C(=C(/O)c3ccc(OC(C)C)cc3)C(=O)C(=O)N2CCCOC)ccc1O (stereo unspecified) | . | /
CC(C)c1ccc2oc(-c3ccc(NC(=O)c4ncn[nH]4)cc3)nc2c1 | 74.0 | 58.2
CCn1c(SCC(=O)Nc2cc3oc4ccccc4c3cc2OC)nnc1-c1cccs1 | . | /
Cc1ccc(-c2nn3c(C)nnc3s2)cc1NC(=O)c1ccc(Br)o1 | . | /
CC(=O)Cc1nsc(NC(=O)c2ccc(COc3ccccc3)o2)n1 | . | /
CCOC(=O)c1c(C)[nH]c(C(=O)C(C)OC(=O)c2cccc(OCc3c(C)noc3C)c2)c1C (stereo unspecified) | . | /
COc1cccc2cc(-c3nnc(SCC(=O)NCc4ccccc4)n3C)oc12 | . | /
COC(=O)C1=C(NC(=O)c2cccc(C)c2)CCS1 | . | /
CCN(CC(=O)Nc1ccc2c(c1)OCCO2)c1nc(-c2cccnc2)nc2ccccc12 | . | /
Cc1ccc(-n2sc3ccccc3c2=O)cc1S(=O)(=O)N1CCCCC1 | 96.4 | 48.0
C=CCn1c(SCc2cc(=O)n3ccsc3n2)nnc1C1CCCCC1 | 66.8 | .
C=CCn1c(-c2c[nH]c3ccccc23)n[nH]c1=S | 57.3 | .
COC(=O)c1ccc(CSc2nc3c(cnn3-c3ccc(Cl)cc3)c(=O)[nH]2)o1 | 58.5 | .
O=C(NCC(F)(F)F)Nc1ncccn1 | . | /
CCOC(=O)c1cccc(NC(=O)CSc2nc3ccccc3c(=O)n2CC)c1 | . | /
CCOC(=O)N1CCN(C(=O)Nc2ccc3nc(C)c(C)nc3c2)CC1 | . | /
O=C(Nc1ccc2nc(-c3ccco3)c(-c3ccco3)nc2c1)N1CCCCCC1 | 96.5 | 52.7
CCOc1ccccc1NC(=O)N1CCC(NC(=O)c2cccc(C)c2)CC1 | 76.9 | .
Brc1ccccc1-c1nnc2sc(-c3ccc4c(c3)OCCO4)nn12 | . | /
O=C(C1Cc2ccccc2CN1S(=O)(=O)c1cccs1)N1CCCCCC1 (stereo unspecified) | . | /
COc1cc(C)nc(SCC(N)=O)n1 | 62.4 | .
COc1ccc(-n2c(COc3ccc(C)cc3)nnc2SCC(N)=O)cc1 | . | /
O=C(COC(=O)c1ccc(=O)n(Cc2ccccc2)n1)Nc1ccc2c(c1)OCCO2 | . | /
O=C(CCN1C(=O)c2ccccc2C1=O)Nc1ccc(F)cc1 | . | /
Nc1ccc(N2CCCCC2)cc1N1CCCCC1 | . | /
SMILES | HIV RNase H inh-1 | HIV RNase H inh-2
O=C(Cc1c[nH]c2ccccc12)NCc1ccc2c(c1)OCO2 | . | /
O=C(COc1ccccc1)Nn1cnc2ccccc21 | . | /
CCN(CC)CCCN1C(=O)C(O)=C(C(=O)c2ccc(C)o2)C1c1ccco1 (stereo unspecified) | . | /
O=C(CCN1C(=O)c2ccccc2C1=O)Nc1ccc(-c2nc3ccccc3o2)cc1 | 88.4 | 67.8
CN1CCN(Cc2nc3c(c(=O)n(C)c(=O)n3C)n2Cc2ccccc2Cl)CC1 | . | /
CC1(C)Cc2c(sc3ncnc(N)c23)CO1 | . | /
Cc1ccc(-n2c(N)c(C(N)=O)sc2=S)cc1 | 94.5 | 64.4
c1cncc(-c2nnc3sc(C4CCCCC4)nn23)c1 | . | /
CSc1nc2sc3c(c2c2nnnn12)CCCC3 | 51.1 | .
O=C(NC1CCCCCCC1)c1ccco1 | . | /
O=C(OCCN(C1=NS(=O)(=O)c2ccccc21)c1ccc(Cl)cc1)c1ccco1 | . | /
CCOC(=O)c1[nH]c(C(=O)O)c(CCN(CC)CC)c1C | . | /
COc1ccc(C2C(C(=O)NCc3cccnc3)c3ccccc3C(=O)N2C)cc1OC (stereo unspecified) | . | /
CCO/C(C)=N/n1c2nc3ccccc3nc2c2c(=O)n(Cc3ccccc3Cl)c(C)nc21 | . | /
COc1ccc2[nH]c(=O)c(CN(C(C)=O)c3cccc(C)c3)cc2c1 | . | /
Cc1cc(NC(=O)CSc2nnc3c4c(C)c(C)sc4ncn23)no1 | . | /
Cc1ccc(S(=O)(=O)n2nc(-c3ccc(Cl)cc3)nc2NCc2ccco2)cc1 | . | /
c1ccc(-c2csc(N3CCCCCC3)n2)cc1 | . | /
CC1(C)Cc2c(sc3c2C(=O)NC(c2cccnc2)N3)CO1 (stereo unspecified) | 53.6 | .
Cc1cccc(N2CCN(C(=O)Cn3nc(Cc4ccncc4)c4ccccc4c3=O)CC2)c1C | . | /
Cc1onc(-c2ccccc2)c1C(=O)Nc1nnc(N(C)Cc2ccccc2)s1 | . | /
CC(C)(C)C1CCc2c(sc3c2C(=O)NC(c2ccco2)N3)C1 (stereo unspecified) | . | /
Cc1ccccc1COc1ccc(/C(O)=C2/C(=O)C(=O)N(CCCn3ccnc3)C2c2ccco2)cc1 (stereo unspecified) | . | /
CCOC(=O)CSc1nc2cc(C(=O)NCc3ccco3)ccc2c(=O)n1C1CCCCC1 | 73.0 | 57.5
COc1ccc(S(=O)(=O)N(C)c2c(C)n(C)n(-c3ccccc3)c2=O)cc1OC | . | /
COc1ccc2nc(NC(=O)C3CCCN3S(=O)(=O)c3ccc(C)cc3)sc2c1 (stereo unspecified) | . | /
Cc1cccc(-n2c(SCc3cc(=O)n4ccsc4n3)nc3ccccc32)c1 | . | /

Compound activity deposited in PubChem BioAssay by University of Pittsburgh Molecular Library Screening Center.
